The record followed here is PubChem BioAssay (NCI).

Test systems include DU-145 prostate; K-562 leukemia; MALME-3M melanoma; MDA-MB-231 breast; RXF 393 renal; SF-268 CNS; SF-539 CNS; M14 melanoma; HCT-15 colon; HT29 colon; SNB-75 CNS; SNB-19 CNS; PC-3 prostate; SK-MEL-5 melanoma; UACC-62 melanoma; LOX IMVI melanoma; SK-MEL-28 melanoma; SF-295 CNS; UACC-257 melanoma; U251 CNS.
Assay in all cases: NCI-60 one-dose screen, 48 h (100 = growth as untreated, 0 = no growth, -100 = all killed)
Holding throughout (conditions): 10 µM unless noted

SMILES strings stand for the structures. This is part of a sample that, as a whole, favours compounds with a hit. Of some 83,000 tested, about 20% had one in any assay.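 Treatment: one concentration, 48 hours, 96-well format. Scoring: percent growth, with anything below 10 considered active.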 Values without a mark were called inactive. Active and inactive are the calls of the source.

Regarding `CCCCCCCCCCCCCCCCNCCC[C@@H](C)[C@H]1CC[C@H]2[C@@H]3[C@H](OCCCN)C[C@@H]4C[C@H](OCCCN)CC[C@]4(C)[C@H]3C[C@H](OCCCN)[C@]12C`, the growth with DU-145 prostate is -82.2% (active); in the assay with K-562 leukemia it was -34.7% (active); with MALME-3M melanoma it was -60.7% (active); in the assay on MDA-MB-231 breast it was -98.2% (active); in the assay with RXF 393 renal it was -41.2% (active); in the assay with SF-268 CNS, -38.2% (active). The growth in the assay with SF-539 CNS is -68% (active); with M14 melanoma it was -28.7% (active); with HCT-15 colon it was 7.08% (active); in the assay on HT29 colon, -41% (active); in the assay on SNB-75 CNS, -64.8% (active); in the assay on SNB-19 CNS, -66.6% (active). In addition, the growth was -14.4% (active) in the assay on PC-3 prostate; 3.14% (active) in the assay with SK-MEL-5 melanoma; -64.2% (active) in the assay on UACC-62 melanoma; -60.4% (active) in the assay with LOX IMVI melanoma; -64.7% (active) with SK-MEL-28 melanoma.
In the case of `CNCCCn1c2c(c3ccc([N+](=O)[O-])cc3c1=O)C(=O)c1cc(OC)cnc1-2`, the growth in the assay on DU-145 prostate was 0.657% (active); in the assay with K-562 leukemia it was -28.9% (active); with MALME-3M melanoma, -69.2% (active); in the assay on MDA-MB-231 breast, -51.9% (active); with RXF 393 renal, -90.5% (active); in the assay with SF-268 CNS, 0.163% (active). Further, the growth was -13.2% (active) in the assay on SF-295 CNS; -23.1% (active) in the assay on UACC-257 melanoma; -27.5% (active) in the assay with HCT-15 colon; -19.2% (active) in the assay with HT29 colon; -26.5% (active) with SNB-75 CNS; 2.67% (active) in the assay with SNB-19 CNS. In addition, the growth in the assay on U251 CNS is -61.1% (active); in the assay on PC-3 prostate, 2.02% (active); with SK-MEL-5 melanoma, -98.8% (active); in the assay with UACC-62 melanoma, -77.1% (active); in the assay on LOX IMVI melanoma, -89% (active); with SK-MEL-28 melanoma it was -67% (active).
For the molecule `O=c1[nH]c(-c2ccccn2)nc2sc3c(c12)CCCCC3`, the growth in the assay on DU-145 prostate was 48.8%; with K-562 leukemia, 21.4%; in the assay on MALME-3M melanoma, 75.3%; in the assay on MDA-MB-231 breast it was 52.4%; with RXF 393 renal, 70.4%; with SF-268 CNS, 47.6%. The growth was 33.1% with SF-295 CNS; 73.4% with UACC-257 melanoma; 34.3% in the assay on HCT-15 colon; 36.9% with HT29 colon; 80.9% with SNB-75 CNS; 46.1% with SNB-19 CNS. The growth with U251 CNS was 17.1%; with PC-3 prostate, 44.2%; with SK-MEL-5 melanoma, 44.5%; in the assay on UACC-62 melanoma, 20.2%; in the assay with LOX IMVI melanoma, 8.61% (active); with SK-MEL-28 melanoma, 45.2%.
As for `O=C(CN1CCOCC1)Nc1ccc(Cn2nnc3c2C(=O)c2nnn(Cc4ccc(NC(=O)CN5CCOCC5)cc4)c2C3=O)cc1`, the growth in the assay on DU-145 prostate is -76.7% (active); in the assay with K-562 leukemia, 0.148% (active); in the assay with MALME-3M melanoma, -81.6% (active); in the assay with MDA-MB-231 breast, -9.32% (active); in the assay on RXF 393 renal, -18.7% (active); with SF-268 CNS, -5.75% (active). The growth was -44.9% (active) with SF-295 CNS; -95.2% (active) with UACC-257 melanoma; -90.4% (active) in the assay with M14 melanoma; 70.8% with HCT-15 colon; -37.3% (active) in the assay with HT29 colon; -87.4% (active) with SNB-75 CNS. The growth with SNB-19 CNS is -15% (active); in the assay with PC-3 prostate, 5.89% (active); with SK-MEL-5 melanoma, -86.9% (active); with UACC-62 melanoma, -77.3% (active); in the assay on LOX IMVI melanoma, -25.1% (active); in the assay with SK-MEL-28 melanoma it was -34.6% (active).
In the case of `COc1ccc(/C=C2\N=C3SC=C(N)N3C2=O)cc1`, the growth was 26.5% in the assay on DU-145 prostate; 5.29% (active) with K-562 leukemia; -15.3% (active) in the assay on MALME-3M melanoma; 42.5% with MDA-MB-231 breast; -21.2% (active) in the assay on RXF 393 renal; 37.3% in the assay on SF-268 CNS. Also, the growth in the assay with SF-539 CNS is 26.7%; in the assay with M14 melanoma it was 24.8%; in the assay with HCT-15 colon, 20.7%; in the assay on HT29 colon it was 9.12% (active); in the assay on SNB-75 CNS, 25.2%; in the assay on SNB-19 CNS it was 53.8%. Besides, the growth in the assay with PC-3 prostate is 20.6%; in the assay on SK-MEL-5 melanoma, 4.65% (active); in the assay on UACC-62 melanoma, 23%; with LOX IMVI melanoma it was -47.5% (active); in the assay on SK-MEL-28 melanoma it was 43.7%.
As for `O=S(=O)(NCCCNc1cc(-c2cn(-c3ccccc3)nc2-c2cccc(O)c2)ccn1)c1ccccc1`, the growth is 53.7% with DU-145 prostate; 1.96% (active) in the assay with K-562 leukemia; 37.2% in the assay with MALME-3M melanoma; 9.24% (active) in the assay with MDA-MB-231 breast; 36.7% in the assay on RXF 393 renal; 52.8% in the assay on SF-268 CNS. The growth in the assay on SF-295 CNS was 11%; with M14 melanoma, 46.2%; with HCT-15 colon it was 9.91% (active); in the assay on HT29 colon, 14.8%; in the assay on SNB-75 CNS it was 51%; in the assay with SNB-19 CNS it was 77.5%. Besides, the growth in the assay with U251 CNS is 41.3%; in the assay on PC-3 prostate, 21.5%; in the assay on SK-MEL-5 melanoma, 15.4%; in the assay with UACC-62 melanoma, 50.1%; in the assay with LOX IMVI melanoma, 17%.
On to `Cc1sc2nc3[nH]/c(=C\c4ccc(Cl)cc4)c(=O)n3c(=O)c2c1C`, for which the growth is 109% in the assay with DU-145 prostate; 101% in the assay on K-562 leukemia; 102% in the assay on MALME-3M melanoma; 111% in the assay on MDA-MB-231 breast; 99.5% in the assay with RXF 393 renal; 102% in the assay on SF-268 CNS. Moreover, the growth in the assay on SF-539 CNS was 103%; in the assay on M14 melanoma, 103%; in the assay with HCT-15 colon, 96.5%; in the assay on HT29 colon, 96.1%; in the assay on SNB-75 CNS, 89.6%; with SNB-19 CNS it was 101%. The growth with PC-3 prostate is 97.3%; in the assay with SK-MEL-5 melanoma, 99.4%; in the assay on UACC-62 melanoma, 99.2%; with LOX IMVI melanoma, 103%; with SK-MEL-28 melanoma, 99.8%.
Regarding `COc1ccc(-c2cnoc2-c2cc(OC)c3c(c2)OCCO3)cc1`, the growth in the assay with DU-145 prostate is -9.77% (active); in the assay on K-562 leukemia it was 6.93% (active); with MALME-3M melanoma, 62.8%; in the assay on MDA-MB-231 breast, -23.8% (active); in the assay on RXF 393 renal, 32.3%; in the assay with SF-268 CNS, 19.9%. In addition, the growth was 9.28% (active) in the assay on SF-295 CNS; 69.7% in the assay with UACC-257 melanoma; 4.48% (active) in the assay on HCT-15 colon; 1.26% (active) in the assay with HT29 colon; 13.2% in the assay with SNB-75 CNS; 29.5% with SNB-19 CNS. In addition, the growth was -17% (active) with U251 CNS; -27.8% (active) in the assay with SK-MEL-5 melanoma; 13.4% with UACC-62 melanoma; 17.4% with LOX IMVI melanoma; 50.9% in the assay with SK-MEL-28 melanoma.
Turning to `COc1ccc2nc3cc(Cl)ccc3c(NCCNCC(O)CO)c2c1` (configuration not stated), the growth with DU-145 prostate was 31.6%; in the assay on K-562 leukemia, 10.8%; in the assay on MALME-3M melanoma, 28.7%; with MDA-MB-231 breast, 20%; with RXF 393 renal it was 9.56% (active); in the assay on SF-268 CNS, 28.8%. Moreover, the growth with SF-295 CNS was 45.6%; in the assay with UACC-257 melanoma it was 32.5%; with HCT-15 colon, 73.4%; in the assay on HT29 colon, 6.37% (active); in the assay with SNB-75 CNS, 42.1%; in the assay on SNB-19 CNS, 35.7%. Besides, the growth is 17.3% with U251 CNS; 21.4% with PC-3 prostate; 35.3% in the assay on SK-MEL-5 melanoma; 11% with UACC-62 melanoma; -55.2% (active) in the assay with LOX IMVI melanoma; 30.8% in the assay on SK-MEL-28 melanoma.
